From PubChem BioAssay AID588795 (National Center for Advancing Translational Sciences (NCATS), 2011)
Several values for one entry are separate records, joined by “and”; a condition that tells them apart may be missing. Equal values may be shown once. About 1,400 (0.36%) of roughly 390,000 compounds were called active. Inconclusive results (about 2%) are left out. The call rests on the fitted dose curve; in most records, active means well fitted inhibition curve with a large enough effect; inconclusive means small, poorly fitted or top-dose-only effect; inactive means no such curve, though single readings can be large or run the other way. For the sample, actives were picked, then their nearest neighbours and some compounds at random. Where a structure was tested more than once in an assay, its records may differ in their call.

Target: Flap endonuclease 1 (Homo sapiens) (UniProt P39748)
Experiment: qHTS Assay for the Inhibitors of Human Flap endonuclease 1 (FEN1). Further: nearly all actives have a fitted effect of over 65% in size.
Details: Recombinant FEN1 flap cleavage, fluorescence, 15 min; series mostly up to 114 µM; activity change, negative = inhibition: at the top concentration
Description: The major human flap endonuclease FEN1 is an efficient structure-specific enzyme that recognizes and cleaves a 5'-unannealed DNA flap. It belongs to the RAD2 family nucleases, which are involved in DNA metabolism and are highly conserved in prokaryotes and eukaryotes. FEN1 is a key enzyme in DNA replication, repair and maintenance of genomic stability. 5'-flap removal by FEN1 is critical for Okazaki fragment processing during lagging strand DNA synthesis, long-patch base excision repair (LP BER), and regulating or facilitating recombination events. […] Deletion of the yeast FEN1 gene, i.e. rad27, results in an increased frequency of short DNA (3-32 bp) repeats, micro- and mini-satellite formation, trinucleotide repeat expansion, spontaneous recombination events, and a severe growth defect in association with cell cycle arrest in late S/G2 phase. […] Cells from fen1-/- blastocysts show increased apoptotic cell death after ionizing radiation treatment, and chicken cells lacking the fen1 gene are hypersensitive to DNA alkylating agents, e.g. methylmethane sulfonate (MMS) and N-methyl-N'-nitro-N-nitrosoguanidine (MNNG), as well as hydrogen peroxide.
NIH Chemical Genomics Center [NCGC]
NIH Molecular Libraries Probe Centers Network [MLPCN]
Assay Submitter (PI): David Wilson, National Institute of Aging
Three uL of reagents (buffer in column 3 and 4 as negative control and 10 nM FEN1 in columns 1, 2, and 5-48) were dispensed into 1,536-well black solid-bottomed plate. Compounds (23 nL) were transferred via Kalypsys pin tool equipped with 1536-pin array (10 nL slotted pins, V&P Scientific, San Diego, CA). The plates were then incubated for 15 min at room temperature, and 1 uL substrate (50 nM final concentration) were added to start the reaction read twice at 0 min read and 15 min on ViewLux reader. Throughout the screen, reagent bottle and all liquid lines were chilled and made light-tight to minimize reagent degradation. All screening operations were performed on a fully integrated robotic system (Kalypsys, San Diego, CA) containing one RX-130 and two RX-90 anthropomorphic robotic arms (Staubli, Duncan, SC). Library plates were screened starting from the lowest and proceeding to the highest concentration, and a "double-dipping" step of the highest concentration was required to access higher concentrations of compounds. Vehicle-only plates, with DMSO being pin-transferred to the entire column 5-48 compound area, were inserted uniformly at the beginning and the end of each library in order to monitor for and record any shifts in the background, which can be affected by reagent dispensers or loss in enzyme activity overtime. Screening data was corrected, normalized, and concentration-effect relationships were derived by using publicly-available curve fitting algorithms developed in-house (http://ncgc.nih.gov/pub/openhts). A four parameter Hill equation was fitted to the concentration-response data by minimizing the residual error between the modeled and observed responses.
On the % scale 0 is the no-effect control and ±100 the full control effect; potency means the concentration at half of the fitted maximal effect.

Sequence of Flap endonuclease 1 (Homo sapiens) (P39748 whole entry, looked up): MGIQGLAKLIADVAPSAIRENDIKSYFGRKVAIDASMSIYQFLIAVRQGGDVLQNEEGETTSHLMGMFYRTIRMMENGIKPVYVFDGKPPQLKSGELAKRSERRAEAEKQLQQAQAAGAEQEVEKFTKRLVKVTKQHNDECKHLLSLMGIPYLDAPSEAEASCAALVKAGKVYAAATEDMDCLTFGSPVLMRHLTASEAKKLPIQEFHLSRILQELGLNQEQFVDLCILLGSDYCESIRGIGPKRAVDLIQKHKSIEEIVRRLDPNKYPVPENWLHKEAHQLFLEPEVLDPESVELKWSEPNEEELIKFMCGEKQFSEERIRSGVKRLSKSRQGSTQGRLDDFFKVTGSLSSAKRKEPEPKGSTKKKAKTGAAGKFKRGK

| SMILES | activity change, negative = inhibition | Potency |
| --- | --- | --- |
| CC(C)(C)n1ncc2c(=O)n(Cc3ccc(Cl)cc3)cnc21 | – | inactive and 39.8 µM (active) |
| COC(=O)c1ccccc1NS(=O)(=O)c1ccc2[nH]c(=O)[nH]c2c1 | -6.85% (inactive) | – |
| CN(CCC#N)c1ccc(C=O)cc1 | 19.2% (inactive) | – |
| CN(C(=O)COC(=O)c1cc(-c2ccco2)nc2ccccc12)C1CCS(=O)(=O)C1 (configuration not stated) | – | 50.1 µM (active) |
| C[N+]1(CC(=O)c2cccs2)CCOCC1 | -17.5% (inactive) | – |
| CCCCOc1ccc(CN2C(=O)C(=O)c3cc(Br)cc(C)c32)cc1OC | -12.5% (inactive) | – |
| Cc1ccc(-n2ncc3c(NCCCn4ccnc4)ncnc32)cc1Cl | -5.38% (inactive) | – |
| Cc1c(CCO)sc[n+]1CC(=O)c1ccc2ccccc2c1 | -4.18% (inactive) | – |
| OC(Cc1ccc2ccccc2n1)c1ccc(Cl)c(Cl)c1 (configuration not stated) | -4.3% (inactive) | – |
| Cc1cc[n+](C2CCCCC2)cc1 | 1.59% (inactive) | – |
| O=C(NCc1ccccc1)c1cc(-c2cccc(Cl)c2)on1 | 4.6% (inactive) | – |
| CNc1ccc(-c2nc(-c3ccco3)no2)cc1[N+](=O)[O-] | -8.06% (inactive) | – |
| COc1ccc(CCNc2ncnc3c2cnn3-c2ccc(C)cc2)cc1 | -15.5% (inactive) | – |
| C/C=C/NNC(=O)Cc1ccc(OC)cc1 | -0.0345% (inactive) | – |
| CCc1ccc(NC(=O)c2sc3nc4c(cc3c2N)CN(CC)CC4)cc1 | -7.99% (inactive) | – |
| COc1ccccc1Nc1cc(C(=O)NCCCN(C)C2CCCCC2)c2ccccc2n1 | 3.77% (inactive) | – |
| O=C1NC(c2ccc(-c3ccccc3[N+](=O)[O-])o2)C(C(=O)c2ccc(Cl)cc2)C(O)(C(F)(F)F)N1 (configuration not stated) | -22.5% (inactive) | – |
| Cc1ccc(/C=C(\C#N)C(=O)Nc2cc(C)ccc2C)cc1 | 16.1% (inactive) | – |
| COc1cc2[nH]c(C)c(CCN3CCN(c4ccccc4)CC3)c2cc1OC | -3.35% (inactive) | – |
| Cc1ccc(Nc2nnc(-c3ccc(C)c(S(=O)(=O)N4CCCCC4)c3)c3ccccc23)cc1 | -20.8% (inactive) | – |
| Cn1c(COc2ccccc2C(C)(C)C)nc2ccccc21 | -2.63% (inactive) | – |
| CCOc1cccc2c1N[C@@H](c1ccc(C(=O)O)cc1)[C@H]1CC=C[C@@H]21 | – | 14.1 µM (active) |
| Cc1cccc(-c2nnc(SC(C)C(=O)Nc3ccccc3)n2C)c1 (configuration not stated) | -6.04% (inactive) | – |
| CCN1/C(=C/c2ccc3ccc(C)cc3[n+]2CC)Sc2ccccc21 | – | 50.1 µM (active) |
| C(=Nc1ccc(/C=C/c2ccnc3ccccc23)cc1)c1cc2c3c(c1)CCCN3CCC2 | -9.3% (inactive) | – |
| CCCC(=O)N1CCN(c2nc3c(OC)ccc(C)c3s2)CC1 | -8.18% (inactive) | – |

| SMILES | activity change, negative = inhibition | Potency |
| --- | --- | --- |
| O=C(COC(=O)c1ccc(O)cc1O)NC(=O)c1ccccc1 | -0.462% (inactive) | – |
| c1ccc2cc3c(NCCN4CCOCC4)ccnc3cc2c1 | – | 17.8 µM (active) |
| CCN(CC)C(=O)CSC(Nc1cccc(F)c1)=C(C#N)C#N | -0.693% (inactive) | – |
| Cc1cccc(NC(=O)COC(=O)c2ccccc2OCc2cccc(Br)c2)c1 | -18% (inactive) | – |
| CN(C)c1ccc(/C=C2\C=Cc3ccccc32)cc1Br | -23.9% (inactive) | – |
| CN(C)CCNC(=O)c1ccc(Cl)c2cc3ccccc3nc12 | – | 11.2 µM (active) |
| CN(C(=N)N)c1ccc(/C=C2\C=Cc3ccccc32)cc1 | -10.5% (inactive) | – |
| CC[n+]1cc(C)ccc1/C=C/c1ccc(N(C)C)cc1 | -25% (inactive) | – |
| CCc1nnc(NC(=O)c2cc(S(=O)(=O)N3CCCCC3)ccc2C)s1 | -10.7% (inactive) | – |
| CCOC(=O)COc1cc(OCC(=O)OCC)c2c(=O)cc(-c3ccccc3)oc2c1 | 5.91% (inactive) | – |
| CN(C)c1ccc(/C=c2\[nH]c(=O)/c(=C/c3ccc(N(C)C)cc3)[nH]c2=O)cc1 | -0.26% (inactive) | – |
| O=C(O)C1=C/C(=C/C=[N+]2c3cc(O)c(O[C@H]4OC(CO)[C@@H](O)[C@@H](O)[C@@H]4O)cc3C[C@@H]2C(=O)[O-])C[C@H](C(=O)O)N1 (some centres not stated) | -16.4% (inactive) | – |
| Cc1cc(C)c2nc3nc(C)cc(C)c3c(N)c2c1 | – | 39.8 µM (active) |
| CN=C1S/C(=C\c2c(OC)cc(OC)cc2OC)C(=O)N1C | -1.06% (inactive) | – |
| Cc1ccc(C)c(N2CCN(CCCNC(=O)Nc3ccc(Cl)cc3)CC2)c1 | -5.33% (inactive) | – |
| COc1ccc(OC)c(NC(=O)Cc2cccs2)c1 | -1.63% (inactive) | – |
| CCCCNC(=O)Cn1c(SCc2cccc(Cl)c2)nc2ccncc21 | -5.18% (inactive) | – |
| Cc1cccc(Oc2c([N+](=O)[O-])c(=O)n(C)c3ccccc23)c1 | – | 20 µM (active) |
| CC(=O)Nc1cccc(C(=O)OCC(=O)c2ccc3c(c2)OCO3)c1 | 1.33% (inactive) | – |
| CC(C)(C)c1ccc(S(=O)(=O)Nc2ccc(O)c(Sc3nc4ccccc4s3)c2)cc1 | -27% (inactive) | – |
| N#Cc1ccc[n+](CC(=O)c2ccc(O)c(O)c2)c1 | – | 2 µM (active) |
| O=C1CSC(=S)N1/N=C/c1ccc(O)c([N+](=O)[O-])c1 | – | 28.2 µM (active) |
| O=[N+]([O-])c1ccc(S(=O)(=O)N2CCN(c3nc(-c4ccccc4)nc4ccccc34)CC2)cc1 | -12.2% (inactive) | – |
| COc1ccccc1NC(=O)CSc1oc(-c2ccco2)nc1S(=O)(=O)c1ccc(Br)cc1 | -7.55% (inactive) | – |
| COc1ccc(C2Nc3ccc(NC(=O)COC(C)=O)cc3C(=O)N2Cc2ccccc2)cc1COc1ccc(NC(C)=O)cc1 (configuration not stated) | -3.55% (inactive) | – |
| COc1ccc(OC)c(NC(=O)C2CCCN(S(=O)(=O)c3ccc4c(c3)CCCC(=O)N4)C2)c1 (configuration not stated) | 13.2% (inactive) | – |
